The record followed here is PubChem BioAssay.

Unmarked numbers belong to inactive results. The rule behind the calls is not given here. Non-standard residues stand in square brackets, D forms with d. Residues, ends and D or L forms follow the SMILES beside them. Orn = NCCC[CH](N)C(=O)O

The test system of this assay is Aerobactin synthetase IucA (Klebsiella pneumoniae hvKP1). The assay can be described thus: IucA enzyme inhibition, primary screen, biochemical, Spectrum library (AID 1346200).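 Note: 100% = wells without compound and 0% = wells lacking enzyme.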 The conditions noted are these: malachite green pyrophosphate, A620, at 8 µM, hits give low values.
Take `CCC(C)C(=O)O[C@@H]1C[C@@]2(C)[C@H](c3ccoc3)OC(=O)CC23OC2(C)OC34[C@H](OC(=O)C(C)C)[C@@]3(O)[C@@H](OC(=O)C5(C)OC5C)[C@@]5(C)C[C@]3(O)[C@@](C)([C@H]5CC(=O)OC)C14O2` (some centres undefined): the activity remaining was 112%.

Turning to `C=C1C(=O)[C@]23[C@H](O)[C@H]1CC[C@H]2[C@@]12COC3(O)[C@H](O)[C@@H]1C(C)(C)CC[C@@H]2O`, the activity remaining is 98.4%.

Take `O=c1oc2cc(O)ccc2s1`: the activity remaining was 110%.

Take `S=c1ccss1`: the activity remaining was 84.5%.

Regarding `O=C(Oc1cc(O)cc2c1C[C@@H](OC(=O)c1cc(O)c(O)c(O)c1)[C@@H](c1cc(O)c(O)c(O)c1)O2)c1cc(O)c(O)c(O)c1`, the activity remaining was 122%.

Regarding `Nc1ccc(S(=O)(=O)c2ccc(N)cc2)cc1`, the activity remaining is 109%.

Take `C[C@H]1C(=O)CCC2[C@]3(C)CC[C@@]4(C)C5CC(C)(C)CC[C@]5(C)CC[C@]4(C)C3CC[C@@]21C` (some centres undefined): the activity remaining is 105%.

In the case of `CN1C2CC[C@@H]1CC(OC(=O)[C@H](CO)c1ccccc1)C2` (some centres undefined), the activity remaining was 102%.

As to `CC(C)CC1NC(=O)C(CCCN)NC(=O)C(C(C)C)NC(=O)C(Cc2ccc(O)cc2)NC(=O)C(CCC(=O)O)NC(=O)C(CC(=O)O)NC(=O)C(Cc2ccccc2)NC(=O)C(Cc2ccccc2)NC(=O)C2CCCN2C(=O)C(Cc2ccccc2)NC1=O` (centres undefined) (cyclo(DEYV[Orn]LFPFF); configuration not given here), the activity remaining was 113%.

Take `Nc1ncnc2nc[nH]c12`: the activity remaining is 105%.

`COc1ccc(CCN(C)CCCC(C#N)(c2ccc(OC)c(OC)c2)C(C)C)cc1OC` (centres undefined): the activity remaining is 97.5%.

With `Oc1cc2c(cc1O)C(c1ccccc1)CNCC2` (centres undefined), the activity remaining is 88.1%.

Consider `CN(Cc1cnc2nc(N)nc(N)c2n1)c1ccc(C(=O)NC(CCC(=O)O)C(=O)O)cc1` (centres undefined), for which the activity remaining was 121%.

Take `CC(=O)[C@H]1CCC2C3CC=C4C[C@@H](OC(=O)CCC(=O)O)CC[C@]4(C)C3CC[C@@]21C` (some centres undefined): the activity remaining is 117%.

Take `CCOc1ccc(NC(C)=O)cc1`: the activity remaining was 97.1%.

For `CC1(C)C=Cc2cc3ccc(=O)oc3cc2O1`, the activity remaining is 119%.

`CC(=O)NCCCCCC(=O)O`: the activity remaining was 124%.

Take `O=C(CCCN1CCN(c2ccccn2)CC1)c1ccc(F)cc1`: the activity remaining is 124%.

In the case of `NC(N)=NCCN1CCCCCCC1`, the activity remaining is 104%.

On to `CC1(C)S[C@@H]2[C@H](NC(=O)Cc3ccccc3)C(=O)N2[C@H]1C(=O)O`, for which the activity remaining is 111%.

For `C/C1=C\CC(C)(C)/C=C/CC2(C)OC2CC1` (centres undefined), the activity remaining was 107%.

Take `COC1=C(OC)C(=O)C(C/C=C(\C)CC/C=C(\C)CC/C=C(\C)CC/C=C(/C)CC/C=C(\C)CC/C=C(\C)CC/C=C(\C)CC/C=C(\C)CC/C=C(\C)CCC=C(C)C)=C(C)C1=O`: the activity remaining was 93%.

Regarding `CC1CC(OC(=O)c2ccccc2O)CC(C)(C)C1` (centres undefined), the activity remaining was 110%.

`CC(CCC(=O)O)[C@H]1CCC2C3C(C[C@H](O)[C@@]21C)[C@@]1(C)CC[C@@H](O)C[C@H]1C[C@H]3O` (some centres undefined): the activity remaining is 99.6%.

As for `COc1cc(OC)c2c(=O)c(-c3ccc4c(c3)OCO4)coc2c1`, the activity remaining is 98%.

For the compound `OC[C@@H](O)[C@@H](O[C@@H]1O[C@H](CO)[C@@H](O)[C@H](O)[C@H]1O)[C@H](O)[C@@H](O)CO`, the activity remaining is 96.4%.

Consider `C#C[C@]1(O)CCC2C3CCC4=CC(=O)CC[C@@H]4C3CC[C@@]21C` (some centres undefined), for which the activity remaining is 108%.

On to `CC(C)CCCC(C)C1CCC2C3=CC[C@H]4C[C@@H](O)CC[C@]4(C)C3CC[C@@]21C` (some centres undefined), for which the activity remaining was 114%.

For `CC(C)CC1C(=O)N2CCC[C@H]2C2(O)O[C@](NC(=O)C3C=C4c5cccc6[nH]c(Br)c(c56)C[C@H]4N(C)C3)(C(C)C)C(=O)N12` (some centres undefined), the activity remaining was 113%.

Regarding `CC(C)=CCc1c(O)cc2occ(-c3ccc4c(c3)OCO4)c(=O)c2c1O`, the activity remaining was 114%.

On to `C[C@]12C=CC(=O)C=C1CCC1C3C[C@@H](O)[C@](O)(C(=O)CO)[C@@]3(C)C[C@H](O)[C@@]12F` (some centres undefined), for which the activity remaining is 125%.

In the case of `Nc1nc(N)c2nc(CNc3ccc(C(=O)NC(CCC(=O)O)C(=O)O)cc3)cnc2n1` (centres undefined), the activity remaining is 102%.

As to `NCCCC[C@H](N[C@@H](CCc1ccccc1)C(=O)O)C(=O)N1CCC[C@H]1C(=O)O`, the activity remaining was 114%.

Take `CN1C2CCC1CC(OC(=O)C(CO)c1ccccc1)C2` (centres undefined): the activity remaining was 108%.

`CC(C)(C)NCC(O)COc1cccc2c1CCCC2=O` (centres undefined): the activity remaining was 91.1%.

Turning to `C#C[C@]1(OC(C)=O)CCC2C3CCC4=CC(=O)CC[C@@H]4C3CC[C@@]21C` (some centres undefined), the activity remaining is 93%.

As to `CC(=O)O[C@H]1CCC2(C)C3=C(CCC2C1(C)C)[C@]1(C)CCC(C(C)CCC=C(C)C)[C@@]1(C)CC3` (some centres undefined), the activity remaining is 111%.

`N[C@@H]1[C@@H](O)[C@H](O)[C@@H](CO)O[C@H]1O`: the activity remaining was 80.8%.

Take `C[C@H]1[C@H](C)CC[C@]2(C(=O)O)CC[C@]3(C)C(=CCC4[C@@]5(C)C[C@@H](O)[C@H](O)[C@@](C)(CO)C5CC[C@]43C)[C@H]12` (some centres undefined): the activity remaining was 102%.
